One experiment has as its system T1, DCAMKL2.
T1 construct: gene DCLK2

Some results are limits rather than exact numbers.
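Further: kd values determined as follow-up on hits from a single-replicate KINOMEscan panel screen.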

`Cn1cnc2c(N)ncnc21` [SKF-97623]: the Kd in the experiment on DAPK1 is over 10000 nM. In the case of `O=C1NC(=O)C(c2ccc(Cl)cc2)=C1Nc1cccc(Cl)c1` [SB-317651], in the experiment on CSNK1G3, the Kd was over 10000 nM.

Regarding `CC(=O)c1c(C)c2cnc(Nc3ccc(N4CCNCC4)cn3)nc2n(C2CCCC2)c1=O`, the Kd in the experiment with CSNK1E was over 10000 nM. Take `Cc1ccc(NC(=O)c2ccc(Cl)cc2)cc1-c1ccc(C(=O)Nc2ccncc2)cc1` [GSK1398467]: in the experiment on CSF1R, the Kd turned out to be 880 nM. Consider `COc1ccc(CSc2nnc(-c3ccc4nccn4c3)o2)cc1C(F)(F)F`, for which, in the experiment on CLK4, the Kd stood at 130 nM. In the case of `Cc1nccc(-c2c(-c3ccc(F)cc3)ncn2CCCN2CCOCC2)n1.Cl` [SB-282975], the Kd was 75 nM in the experiment with CSNK1D, 460 nM with CSNK1E and over 10000 nM with DAPK2.

`Cc1ccc(NC(=O)Nc2ccc(Cl)cc2)cc1-c1ccc(C(=O)Nc2ccncc2)cc1` [GSK1398472] showed a Kd in the experiment on CSF1R of 6700 nM. `CNCc1ccc2nc(NC(=O)c3ccc(C(C)(C)C)cc3)cn2c1` yielded a Kd in the experiment with CSNK1G3 of over 10000 nM. As to `CCCCc1nn2ncccc2c1-c1ccnc(NC2CC2)n1` [GW684374], the values for the Kd with CSNK1D and in the experiment on CSNK1E were 480 nM and 2900 nM, respectively. Taken in the same sequence, the figures for `Fc1ccc(-c2nn3cccc(F)c3c2-c2ccncc2)cc1` [GW475620] were 77 nM and 220 nM. As for `Cc1cccc2c(-c3ccncn3)c(-c3ccc(F)cc3)nn12` [GW515532], the values for the Kd with CSNK1D, in the experiment with CSNK1E and in the experiment with CSNK1G3 were 1200 nM, 3400 nM and over 10000 nM, respectively. As to `Fc1ccc(-c2nc[nH]c2-c2ccncc2)cc1` [SB-217360], the Kd in the experiment with CSNK1A1 stood at 87 nM; in the experiment on CSNK1D, 41 nM; in the experiment on CSNK1E, 140 nM. The compound `CC(=O)c1c(C)c2cnc(Nc3ccn(C)n3)nc2n(C2CCCC2)c1=O` registered a dissociation constant (Kd) in the experiment with DCAMKL2 of over 10000 nM.

As for `Cc1ccc(NC(=O)Nc2ccccc2F)cc1-c1ccc(C(=O)Nc2ccncc2)cc1` [GSK1398477], binding in the experiment with CSF1R was characterised by a dissociation constant (Kd) of 2600 nM.

In the experiment on CSNK1G1, `c1ccc(-c2ccnc3[nH]ccc23)cc1` [SB-693578] gave a Kd of over 10000 nM. `CNc1cc(-c2ccc3c(N)n[nH]c3c2)nc(N)n1` [GSK2224810] yielded a Kd in the experiment on CLK4 of 140 nM. Consider `COc1cccc(C2=C(Nc3cc(Cl)c(O)c(Cl)c3)C(=O)NC2=O)c1` [SB-390767], for which the dissociation constant (Kd) with CSNK1G1 is over 10000 nM.

As for `Cc1ccc(NC(=O)Nc2ccccc2)cc1-c1ccc(C(=O)Nc2ccncc2)cc1` [GSK1398471], binding in the experiment with CSF1R was put at a Kd of 3300 nM.

As to `NS(=O)(=O)c1cccc(N/C=C2\C(=O)Nc3ccc(S(=O)(=O)Cc4c(Cl)cccc4Cl)cc32)c1` [GSK398099], the Kd in the experiment with DAPK1 is over 10000 nM.

Take `Fc1ccc(-c2nc3n(c2-c2ccncc2)CCS3)cc1` [GI98581]: the Kd in the experiment with CSNK1A1 was 260 nM; with CSNK1D, 83 nM; with CSNK1E it was 180 nM. In the experiment on CSNK1D, `COC(=O)C(NC(=O)NC1CCN(c2ccnc(Nc3ccc(F)cc3)n2)C1)c1ccccc1` (stereo not shown) [GSK1379712] came in with a Kd of over 10000 nM. For `Nc1nccc(-c2c(-c3ccc(F)cc3)ncn2C2CCN(Cc3ccccc3)CC2)n1` [SB-219980], the Kd with CSNK1A1 stood at 41 nM; in the experiment with CSNK1D it was 7.5 nM; in the experiment on CSNK1E it was 24 nM.

Regarding `COc1ccc(CSc2nnc(-c3ccc4ncsc4c3)o2)cc1C(F)(F)F`, in the experiment on CLK4, the affinity, expressed as Kd, was 1100 nM. On to `COc1ccc(CSc2nnc(-c3ccc4c(c3)CCO4)o2)cc1`, for which, in the experiment with CLK4, the Kd turned out to be 1300 nM.

Turning to `COc1cccc(NC(=O)Nc2ccc(C)c(-c3ccc(C(=O)Nc4ccncc4)cc3)c2)c1` [GSK1398474], in the experiment with CSF1R, the Kd is 3300 nM.
